Data taken from paper PMC7862700, “An all-to-all approach to the identification of sequence-specific readers for epigenetic DNA modifications on cytosine”.

These sequences were tested against T1, GABPA (Homo sapiens, UniProt Q06546 1-454) (assay: DAPPL (digital affinity profiling via proximity ligation, sequencing); 10 mM Tris-HCl pH 7.5, 50 mM NaCl, 1 mM DTT, 4% glycerol, room temperature, 30 min; GST-TFs on glutathione beads, 16-mer random dsDNA library, 0.1% formaldehyde crosslink after washing; high values mean tight binding). Details: protein: recombinant; tags: N-terminal GST; dsDNA, one strand shown.
T1 sequence: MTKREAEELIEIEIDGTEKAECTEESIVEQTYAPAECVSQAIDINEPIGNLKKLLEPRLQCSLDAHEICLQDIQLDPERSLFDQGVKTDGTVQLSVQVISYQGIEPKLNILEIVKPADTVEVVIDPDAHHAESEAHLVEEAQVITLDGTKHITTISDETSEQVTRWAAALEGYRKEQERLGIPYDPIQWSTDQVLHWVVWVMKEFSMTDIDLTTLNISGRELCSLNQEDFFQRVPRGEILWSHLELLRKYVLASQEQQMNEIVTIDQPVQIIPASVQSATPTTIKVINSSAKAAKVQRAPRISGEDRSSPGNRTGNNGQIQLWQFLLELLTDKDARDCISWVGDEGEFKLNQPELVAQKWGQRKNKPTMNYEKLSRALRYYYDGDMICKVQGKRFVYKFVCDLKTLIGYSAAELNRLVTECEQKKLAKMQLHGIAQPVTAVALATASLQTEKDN
How it was run: (§1)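 Pools of DNA-barcoded human transcription factors, expressed in yeast as GST fusions on glutathione beads and combined with a tag-only sample, were incubated with 200 nmole of a 16-mer random double-stranded DNA library. Incubation took 30 min at room temperature in Tris/NaCl/DTT/glycerol buffer and was followed by washing, 0.1% formaldehyde crosslinking, proximity ligation (BsaI/T4 ligase, 1 h, 37 °C), PCR amplification and sequencing on an Illumina NextSeq500. Binding signal is the ratio of a hexamer's read frequency for a factor to its frequency for the tag-only sample.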
AGGCCT was tested, and the binding signal was 1.08 fold enrichment (6-mer frequency, TF over GST control). With CGGCAC the binding signal was 1.03 fold enrichment (6-mer frequency, TF over GST control). TGCGTC was tested, and the binding signal was 1.01 fold enrichment (6-mer frequency, TF over GST control).

These sequences were tested against T2, EHF (Homo sapiens, UniProt Q9NZC4 1-300) in the same assay as above. Details: protein: recombinant; tags: N-terminal GST; dsDNA, one strand shown.
T2 sequence: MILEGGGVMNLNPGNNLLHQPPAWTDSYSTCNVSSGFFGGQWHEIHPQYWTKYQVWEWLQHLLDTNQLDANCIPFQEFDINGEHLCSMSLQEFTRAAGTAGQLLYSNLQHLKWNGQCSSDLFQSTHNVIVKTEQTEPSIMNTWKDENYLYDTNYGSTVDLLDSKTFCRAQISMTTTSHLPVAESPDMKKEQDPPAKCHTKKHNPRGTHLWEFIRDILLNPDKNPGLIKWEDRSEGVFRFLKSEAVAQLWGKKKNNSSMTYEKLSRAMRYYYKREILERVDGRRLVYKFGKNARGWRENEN
How it was run: as §1
In the case of CATCGT, the binding signal is reported as 1 fold enrichment (6-mer frequency, TF over GST control). For AAGGTC, the binding signal was 1.08 fold enrichment (6-mer frequency, TF over GST control). In the case of GCGGCT, the binding signal is reported as 1.02 fold enrichment (6-mer frequency, TF over GST control).

Each sequence was assayed against SPIB (Homo sapiens, UniProt Q01892 1-262) in the same assay as above. Details: protein: recombinant; tags: N-terminal GST; dsDNA, one strand shown.
Chain of SPIB (Q01892 whole entry): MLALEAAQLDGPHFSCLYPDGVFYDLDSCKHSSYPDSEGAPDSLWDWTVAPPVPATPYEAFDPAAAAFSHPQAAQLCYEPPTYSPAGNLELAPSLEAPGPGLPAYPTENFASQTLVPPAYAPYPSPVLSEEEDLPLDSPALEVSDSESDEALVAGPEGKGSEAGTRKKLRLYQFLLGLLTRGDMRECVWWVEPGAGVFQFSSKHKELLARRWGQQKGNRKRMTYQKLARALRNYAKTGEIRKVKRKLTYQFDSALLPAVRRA
How it was run: as §1
With TGAAGG the binding signal was 1 fold enrichment (6-mer frequency, TF over GST control). CATCGT was tested, and the binding signal was 1.05 fold enrichment (6-mer frequency, TF over GST control). With CGGCAC the binding signal was 1.03 fold enrichment (6-mer frequency, TF over GST control). With AGTTTA the binding signal was 1.04 fold enrichment (6-mer frequency, TF over GST control).

What follows are sequences tested against T3, ELK3 (Homo sapiens, UniProt P41970 1-407) in the same assay as above. Details: protein: recombinant; tags: N-terminal GST; dsDNA, one strand shown.
T3 sequence: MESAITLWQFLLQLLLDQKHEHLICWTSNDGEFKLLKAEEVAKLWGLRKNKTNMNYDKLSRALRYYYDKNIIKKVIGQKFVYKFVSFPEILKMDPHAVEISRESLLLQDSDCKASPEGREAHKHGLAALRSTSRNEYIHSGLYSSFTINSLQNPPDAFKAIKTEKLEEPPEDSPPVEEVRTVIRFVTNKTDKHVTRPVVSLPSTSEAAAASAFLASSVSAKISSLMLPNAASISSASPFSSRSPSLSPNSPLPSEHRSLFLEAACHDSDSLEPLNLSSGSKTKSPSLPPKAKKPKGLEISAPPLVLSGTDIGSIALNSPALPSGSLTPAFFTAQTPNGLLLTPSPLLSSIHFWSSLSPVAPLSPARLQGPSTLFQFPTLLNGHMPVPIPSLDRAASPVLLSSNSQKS
How it was run: as §1
TGGGCG was tested, and the binding signal was 1.01 fold enrichment (6-mer frequency, TF over GST control). AGGCCT was tested, and the binding signal was 1.01 fold enrichment (6-mer frequency, TF over GST control). In the case of AGGCTA, the binding signal is reported as 1.05 fold enrichment (6-mer frequency, TF over GST control). AGTTTA was tested, and the binding signal was 1.03 fold enrichment (6-mer frequency, TF over GST control).

These sequences were tested against T4, ETV2 (Homo sapiens, UniProt O00321 1-342) in the same assay as above. Details: protein: recombinant; tags: N-terminal GST; dsDNA, one strand shown.
T4 sequence: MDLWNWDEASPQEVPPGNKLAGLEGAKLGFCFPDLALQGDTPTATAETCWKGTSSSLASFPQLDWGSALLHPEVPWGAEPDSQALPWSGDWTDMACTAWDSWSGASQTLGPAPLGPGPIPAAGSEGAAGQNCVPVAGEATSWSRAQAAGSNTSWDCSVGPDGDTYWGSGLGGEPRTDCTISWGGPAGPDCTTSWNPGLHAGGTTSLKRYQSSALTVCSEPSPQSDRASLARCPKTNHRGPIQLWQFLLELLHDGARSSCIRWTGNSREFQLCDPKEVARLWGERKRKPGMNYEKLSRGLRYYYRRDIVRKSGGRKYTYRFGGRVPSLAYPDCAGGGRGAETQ
How it was run: as §1
For TGAAGG, the binding signal was 1 fold enrichment (6-mer frequency, TF over GST control). In the case of TGGGCG, the binding signal is reported as 1 fold enrichment (6-mer frequency, TF over GST control). CGGACC was tested, and the binding signal was 1.02 fold enrichment (6-mer frequency, TF over GST control). For GATAAC, the binding signal was 1.08 fold enrichment (6-mer frequency, TF over GST control). AGGCCT was tested, and the binding signal was 1.01 fold enrichment (6-mer frequency, TF over GST control). GGCATA was tested, and the binding signal was 1.05 fold enrichment (6-mer frequency, TF over GST control). With CCGTTA the binding signal was 1.05 fold enrichment (6-mer frequency, TF over GST control). In the case of CTGGGA, the binding signal is reported as 1.01 fold enrichment (6-mer frequency, TF over GST control). With TCGTCG the binding signal was 1.05 fold enrichment (6-mer frequency, TF over GST control). CATCGT was tested, and the binding signal was 1.01 fold enrichment (6-mer frequency, TF over GST control). TTGGGA was tested, and the binding signal was 1.03 fold enrichment (6-mer frequency, TF over GST control). For GACCGA, the binding signal was 1.04 fold enrichment (6-mer frequency, TF over GST control). In the case of AGCCCA, the binding signal is reported as 1.04 fold enrichment (6-mer frequency, TF over GST control). For ACTGGG, the binding signal was 1.03 fold enrichment (6-mer frequency, TF over GST control). With GTTCAG the binding signal was 1.01 fold enrichment (6-mer frequency, TF over GST control). With GTATCG the binding signal was 1.09 fold enrichment (6-mer frequency, TF over GST control). AGGCTA was tested, and the binding signal was 1 fold enrichment (6-mer frequency, TF over GST control). AAGGTC was tested, and the binding signal was 1.06 fold enrichment (6-mer frequency, TF over GST control). In the case of AGCCAT, the binding signal is reported as 1.02 fold enrichment (6-mer frequency, TF over GST control). For TGCGTC, the binding signal was 1.04 fold enrichment (6-mer frequency, TF over GST control). In the case of ACCCGT, the binding signal is reported as 1 fold enrichment (6-mer frequency, TF over GST control). GACCCA was tested, and the binding signal was 1.09 fold enrichment (6-mer frequency, TF over GST control). In the case of GCGACG, the binding signal is reported as 1.15 fold enrichment (6-mer frequency, TF over GST control). For GCGGCT, the binding signal was 1.08 fold enrichment (6-mer frequency, TF over GST control). In the case of GCAAAG, the binding signal is reported as 1.12 fold enrichment (6-mer frequency, TF over GST control).
